The nature of experiment [1]: ATG_DR4_LXR_CIS: Attagene CIS-FACTORIAL HepG2 Assay for human Liver X Receptor (LXR), DR4 submotif (AID 2282929). As to conditions: HepG2 Attagene DR4 cis-reporter, mRNA transcription; actives raise or lower the signal. An outline of the steps: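 HepG2 cells were transiently transfected with multiple cis-regulated reporter units and dosed for 24 hours. The DR4 reporter mRNA was quantified by RT-PCR, 6-FAM labelling and capillary electrophoresis. Bidirectional fits used DMSO as baseline.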

Experiment [2] concerns the target Aryl hydrocarbon receptor (Homo sapiens) (UniProt P35869). The experiment is described as follows: ATG_Ahr_CIS: Attagene CIS-FACTORIAL HepG2 Assay for human Aryl Hydrocarbon Receptor (Ahr) (AID 2282930). The conditions noted are these: HepG2 AhR cis-factorial reporter transcription; actives raise or lower the signal. A digest of the protocol:
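Transient MRTU transfection of HepG2 → 24 h compound exposure → total RNA, oligo(dT) RT → PCR, 6-FAM extension, HpaI cut → CE fluorescence. DMSO = baseline; bidirectional curve fit.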

Experiment [3] in a line: ATG_AP_1_CIS: Attagene CIS-FACTORIAL HepG2 Assay for human Activator Protein 1 (AP-1) (AID 2282931). The conditions noted are these: HepG2 Attagene cis-factorial AP-1 reporter mRNA; actives raise or lower the signal. An outline of the steps: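 HepG2 cells transiently transfected with cis-element-driven reporter transcription units, dosed for 24 hours. Reporter mRNA measured by RT-PCR, 6-FAM labelling, HpaI digestion and capillary electrophoresis. Bidirectional fitting against DMSO baseline.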

Experiment [4] is described as follows: ATG_AP_2_CIS: Attagene CIS-FACTORIAL HepG2 Assay for human Activator Protein 2 (AP-2) (AID 2282932). The conditions noted are these: HepG2 AP-2 cis-reporter, Attagene transcription factor profiling; actives raise or lower the signal. A digest of the protocol: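 Endogenous transcription factor activity is reported through transfected multiplex reporter constructs in HepG2, after 24 h of compound exposure. Transcripts were quantified by RT-PCR and capillary electrophoresis of fluorescent fragments. Bidirectional fit against DMSO.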

Experiment [5] is described as follows: ATG_BRE_CIS: Attagene CIS-FACTORIAL HepG2 Assay for human Bone Morphogenetic Protein (BMP) Response Element (BRE) (AID 2282933). The conditions noted are these: HepG2 BMP response element reporter, Attagene transcription factor profiling; actives raise or lower the signal. An outline of the steps:
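A HepG2 multiplex reporter system measured inducible reporter mRNA 24 h post-dosing. Detection: RT-PCR, 6-FAM primer extension, HpaI digestion, capillary electrophoresis. Activity fitted bidirectionally relative to DMSO.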

Experiment [6] has as its target Retinoic acid receptor alpha (Homo sapiens) (UniProt P10276). The experiment is described as follows: ATG_DR5_RAR_CIS: Attagene CIS-FACTORIAL HepG2 Assay for human Retinoic Acid Receptor Alpha (RARE), DR5 submotif (AID 2282934).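 As to AC50: reporter responds to endogenous RAR alpha beta and gamma in HepG2 not RARA alone.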 As to conditions: HepG2 Attagene cis-factorial RARE DR5 reporter, mRNA; actives raise or lower the signal. A digest of the protocol:
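Transient MRTU transfection of HepG2; 24 h compound treatment; TriZol RNA, oligo(dT) RT, PCR, FAM labelling, capillary electrophoresis. Bidirectional fit vs DMSO. Endogenous TF activity at DR5 RARE.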

Experiment [7] concerns the target Transcription factor E2F1 (Homo sapiens) (UniProt Q01094). The experiment is described as follows: ATG_E2F_CIS: Attagene CIS-FACTORIAL HepG2 Assay for human E2F Transcription Factor 1 (AID 2282935). As to conditions: HepG2 Attagene cis-reporter, E2F reporter RNA transcripts; actives raise or lower the signal. A digest of the protocol:
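Gain or loss of reporter transcript, fitted against DMSO, reflects E2F1-driven transcription. Transiently transfected HepG2 dosed 24 h before RNA isolation. Quantified by fluorescent RT-PCR products separated by capillary electrophoresis.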

Experiment [8] in a line: ATG_E_Box_CIS: Attagene CIS-FACTORIAL HepG2 Assay for human Enhancer Box (E-box) (AID 2282936). The conditions noted are these: HepG2 E-box cis-reporter transcription, actives raise or lower the signal. A digest of the protocol:
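E-box-driven reporter transcripts measured in transiently transfected HepG2 after 24 h exposure: RNA reverse-transcribed, PCR-amplified, fluorescently labelled, digested and resolved by capillary electrophoresis. Gain or loss relative to DMSO.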

Experiment [9] is described as follows: ATG_EGR_CIS: Attagene CIS-FACTORIAL HepG2 Assay for human Early Growth Response 1 (EGR1) (AID 2282938). As to conditions: HepG2 Attagene CIS-FACTORIAL EGR reporter mRNA; actives raise or lower the signal. An outline of the steps: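 HepG2 cells transiently transfected with cis-element-driven multiplexed reporter units, dosed for 24 h. EGR1-element reporter mRNA quantified by RT-PCR, 6-FAM labelling, HpaI digestion and capillary electrophoresis; bidirectional fit versus DMSO.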

Experiment [10] in a line: ATG_M_19_CIS: Attagene CIS-FACTORIAL HepG2 Assay for M19 Transcription Factor (Internal Marker) (AID 2282939). The conditions noted are these: HepG2 Attagene CIS-FACTORIAL M19 internal marker reporter; actives raise or lower the signal. An outline of the steps:
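Chemical-treated HepG2 (24 h) with MRTU constructs; reporter transcripts detected by fluorescent RT-PCR fragment analysis on capillary electrophoresis. Internal background marker, DMSO as baseline.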

Experiment [11] can be described thus: ATG_Ets_CIS: Attagene CIS-FACTORIAL HepG2 Assay for human Erythroblast Transformation Specific (ETS) (AID 2282941). As to conditions: HepG2 ETS cis-reporter transcription, actives raise or lower the signal. A digest of the protocol: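 RT-PCR/capillary electrophoresis fluorescence read-out of reporter mRNA; HepG2 transient multi-reporter transfection; 24 h compound exposure; gain or loss of signal fitted bidirectionally relative to DMSO.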

Experiment [12] concerns the target Hepatocyte nuclear factor 3-beta (Homo sapiens) (UniProt Q9Y261). The experiment is described as follows: ATG_FoxA2_CIS: Attagene CIS-FACTORIAL HepG2 Assay for human Forkhead box A2 (FOXA2) (AID 2282942). The conditions noted are these: HepG2 cis-reporter transcription factor activity, 24 h; actives raise or lower the signal. A digest of the protocol: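 HepG2 transiently transfected with a multiplexed cis-promoter reporter library read endogenous FOXA2 activity. After 24 h compound exposure, reporter mRNA was quantified by RT-PCR, HpaI digestion and capillary electrophoresis. Bidirectional fit against DMSO.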

Experiment [13] in a line: ATG_FoxO_CIS: Attagene CIS-FACTORIAL HepG2 Assay for human Forkhead box O (FoxO) (AID 2282943). The conditions noted are these: HepG2 Attagene cis-reporter, FoxO element, mRNA; actives raise or lower the signal. A digest of the protocol: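 HepG2, transient MRTU transfection (cis element, endogenous TFs). Dose 24 h. TriZol RNA → oligo(dT) RT → PCR → 6-FAM primer extension → HpaI cut → CE. Gain/loss vs DMSO.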

Experiment [14] is described as follows: ATG_GATA_CIS: Attagene CIS-FACTORIAL HepG2 Assay for human GATA Binding Protein (AID 2282944). As to conditions: HepG2 GATA cis-element reporter, Attagene multiplex mRNA; actives raise or lower the signal. A digest of the protocol:
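Transfected cis-reporter HepG2 cells were treated with chemicals for 24 hours. Total RNA was then converted to cDNA, amplified with reporter-specific primers and analysed by fluorescent capillary electrophoresis, using DMSO-treated wells as baseline.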

The nature of experiment [15]: ATG_GLI_CIS: Attagene CIS-FACTORIAL HepG2 Assay for human Zinc Finger Protein GLI1 (AID 2282945). As to conditions: HepG2, Attagene cis-factorial reporter mRNA, GLI element; actives raise or lower the signal. An outline of the steps:
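Bidirectional curve fits relative to DMSO, using reporter mRNA levels from RT-PCR plus capillary electrophoresis. Cells were HepG2 transiently carrying cis-regulated reporter constructs, harvested 24 h after dosing.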

Experiment [16] is described as follows: ATG_GRE_CIS: Attagene CIS-FACTORIAL HepG2 Assay for human Glucocorticoid Response Elements (GRE) (AID 2282947). As to conditions: HepG2 GRE cis-reporter, Attagene multiplex mRNA; actives raise or lower the signal. A digest of the protocol:
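Reporter transcripts read by RT-PCR with capillary electrophoresis fluorescence after a 24 h chemical exposure of HepG2 cells transiently transfected with multiple cis-element reporter units. Gain or loss fitted against DMSO.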

Experiment [17] is described as follows: ATG_ISRE_CIS: Attagene CIS-FACTORIAL HepG2 Assay for human Interferon Regulatory Factor 1 (IRF1) binding to an Interferon-Stimulated Response Element (ISRE) (AID 2282948). As to conditions: HepG2 ISRE cis-reporter (Attagene), mRNA transcription readout; actives raise or lower the signal. An outline of the steps: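 Read-out: fluorescent RT-PCR products resolved by capillary electrophoresis, reporting endogenous transcription factor activity via ISRE-driven reporter mRNA in transfected HepG2 cells dosed for 24 h; gain or loss fitted relative to DMSO.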

The nature of experiment [18]: ATG_M_61_CIS: Attagene CIS-FACTORIAL HepG2 Assay for M61 Transcription Factor (Internal Marker) (AID 2282937). As to conditions: HepG2 Attagene CIS-FACTORIAL M61 internal marker reporter; actives raise or lower the signal. A digest of the protocol:
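HepG2 cells transiently transfected with multiplexed cis-promoter reporter units reporting endogenous transcription factor activity, measured 24 h after dosing. Reporter mRNA quantified by RT-PCR and capillary electrophoresis; bidirectional fit against DMSO baseline.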

Experiment [19] can be described thus: ATG_ERE_CIS: Attagene CIS-FACTORIAL HepG2 Assay for Estrogen Response Element (ERE) (AID 2282940). The conditions noted are these: HepG2 ERE cis-reporter, Attagene RNA transcript; actives raise or lower the signal. A digest of the protocol:
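Human liver cells (HepG2) bearing transiently transfected, promoter-regulated reporter units were exposed 24 h. Reporter mRNA induction was detected by capillary electrophoresis of labelled RT-PCR products and fitted bidirectionally to DMSO.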

Experiment [20] concerns the target Bile acid receptor (Homo sapiens) (UniProt Q96RI1). The experiment is described as follows: ATG_IR1_CIS: Attagene CIS-FACTORIAL HepG2 Assay for human Nuclear Receptor Subfamily 1 Group H Member 4 (NR1H4), IR1 submotif (AID 2282946). As to conditions: IR1 reporter transcription, actives raise or lower the signal. An outline of the steps:
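HepG2 cells transiently transfected with multiplexed cis-element reporter units read endogenous transcription factor activity. After 24 h compound exposure, reporter mRNA was quantified by RT-PCR, fluorescent labelling, HpaI digestion and capillary electrophoresis; bidirectional fitting versus DMSO baseline.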

This is an account of results in PubChem BioAssay (EPA / NIEHS).

Calls of active or inactive are those of the source. The calls were made as follows: active = hit-call score of the fitted dose curve at least 0.9, where 1 is the maximum; inactive = score below 0.9.

Hepatocyte nuclear factor 3-beta (Homo sapiens), sequence (Q9Y261 whole entry, looked up): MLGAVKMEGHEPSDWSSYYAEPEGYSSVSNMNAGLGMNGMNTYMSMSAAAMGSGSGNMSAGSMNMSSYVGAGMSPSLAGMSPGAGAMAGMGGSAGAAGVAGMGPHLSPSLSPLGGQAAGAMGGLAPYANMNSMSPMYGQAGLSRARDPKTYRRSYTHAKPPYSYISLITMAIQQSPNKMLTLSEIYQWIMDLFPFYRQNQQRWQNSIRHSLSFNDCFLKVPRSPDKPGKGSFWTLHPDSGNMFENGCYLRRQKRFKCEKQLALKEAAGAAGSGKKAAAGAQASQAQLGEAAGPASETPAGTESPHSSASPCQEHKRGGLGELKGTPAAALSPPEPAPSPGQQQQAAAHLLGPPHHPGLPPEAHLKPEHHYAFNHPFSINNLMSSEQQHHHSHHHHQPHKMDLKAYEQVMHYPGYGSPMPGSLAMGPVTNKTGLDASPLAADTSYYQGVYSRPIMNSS
Bile acid receptor (Homo sapiens), sequence (Q96RI1 whole entry, looked up): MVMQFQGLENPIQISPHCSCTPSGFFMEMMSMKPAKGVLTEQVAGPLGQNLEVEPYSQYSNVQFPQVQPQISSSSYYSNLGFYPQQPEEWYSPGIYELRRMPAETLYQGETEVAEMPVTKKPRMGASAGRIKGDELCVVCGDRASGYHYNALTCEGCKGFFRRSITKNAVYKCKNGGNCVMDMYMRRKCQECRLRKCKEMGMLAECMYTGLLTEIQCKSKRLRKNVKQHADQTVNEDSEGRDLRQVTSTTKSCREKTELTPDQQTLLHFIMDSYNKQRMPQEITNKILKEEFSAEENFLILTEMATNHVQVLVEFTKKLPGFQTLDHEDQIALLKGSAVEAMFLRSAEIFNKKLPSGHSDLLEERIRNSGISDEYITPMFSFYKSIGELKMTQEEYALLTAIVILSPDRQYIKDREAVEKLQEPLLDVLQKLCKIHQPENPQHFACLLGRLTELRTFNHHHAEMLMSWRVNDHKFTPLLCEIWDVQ
Retinoic acid receptor alpha (Homo sapiens), sequence (P10276 whole entry, looked up): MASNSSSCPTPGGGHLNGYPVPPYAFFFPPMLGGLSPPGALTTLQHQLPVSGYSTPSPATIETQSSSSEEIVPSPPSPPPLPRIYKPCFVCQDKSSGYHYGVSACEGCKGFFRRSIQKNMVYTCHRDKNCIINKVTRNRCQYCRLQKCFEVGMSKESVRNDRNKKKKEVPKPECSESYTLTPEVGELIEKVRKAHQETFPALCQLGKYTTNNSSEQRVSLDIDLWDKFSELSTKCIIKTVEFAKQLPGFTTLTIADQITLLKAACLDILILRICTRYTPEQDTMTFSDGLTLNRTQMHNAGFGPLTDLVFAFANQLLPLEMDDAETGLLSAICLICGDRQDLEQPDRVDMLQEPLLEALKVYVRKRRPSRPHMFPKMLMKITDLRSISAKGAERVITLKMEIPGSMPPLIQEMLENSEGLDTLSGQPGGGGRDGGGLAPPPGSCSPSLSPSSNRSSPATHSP
Transcription factor E2F1 (Homo sapiens), sequence (Q01094 whole entry, looked up): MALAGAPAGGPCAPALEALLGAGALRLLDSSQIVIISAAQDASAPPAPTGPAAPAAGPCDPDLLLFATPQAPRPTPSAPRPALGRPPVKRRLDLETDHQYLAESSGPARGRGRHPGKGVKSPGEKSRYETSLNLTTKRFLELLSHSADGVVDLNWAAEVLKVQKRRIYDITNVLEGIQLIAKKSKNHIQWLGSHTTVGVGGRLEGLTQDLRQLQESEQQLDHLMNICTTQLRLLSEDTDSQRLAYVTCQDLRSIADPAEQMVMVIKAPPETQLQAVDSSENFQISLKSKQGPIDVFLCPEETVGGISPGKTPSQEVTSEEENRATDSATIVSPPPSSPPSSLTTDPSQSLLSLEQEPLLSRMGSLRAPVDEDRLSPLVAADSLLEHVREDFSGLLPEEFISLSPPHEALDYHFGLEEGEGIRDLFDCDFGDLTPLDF
Aryl hydrocarbon receptor (Homo sapiens), sequence (P35869 whole entry, looked up): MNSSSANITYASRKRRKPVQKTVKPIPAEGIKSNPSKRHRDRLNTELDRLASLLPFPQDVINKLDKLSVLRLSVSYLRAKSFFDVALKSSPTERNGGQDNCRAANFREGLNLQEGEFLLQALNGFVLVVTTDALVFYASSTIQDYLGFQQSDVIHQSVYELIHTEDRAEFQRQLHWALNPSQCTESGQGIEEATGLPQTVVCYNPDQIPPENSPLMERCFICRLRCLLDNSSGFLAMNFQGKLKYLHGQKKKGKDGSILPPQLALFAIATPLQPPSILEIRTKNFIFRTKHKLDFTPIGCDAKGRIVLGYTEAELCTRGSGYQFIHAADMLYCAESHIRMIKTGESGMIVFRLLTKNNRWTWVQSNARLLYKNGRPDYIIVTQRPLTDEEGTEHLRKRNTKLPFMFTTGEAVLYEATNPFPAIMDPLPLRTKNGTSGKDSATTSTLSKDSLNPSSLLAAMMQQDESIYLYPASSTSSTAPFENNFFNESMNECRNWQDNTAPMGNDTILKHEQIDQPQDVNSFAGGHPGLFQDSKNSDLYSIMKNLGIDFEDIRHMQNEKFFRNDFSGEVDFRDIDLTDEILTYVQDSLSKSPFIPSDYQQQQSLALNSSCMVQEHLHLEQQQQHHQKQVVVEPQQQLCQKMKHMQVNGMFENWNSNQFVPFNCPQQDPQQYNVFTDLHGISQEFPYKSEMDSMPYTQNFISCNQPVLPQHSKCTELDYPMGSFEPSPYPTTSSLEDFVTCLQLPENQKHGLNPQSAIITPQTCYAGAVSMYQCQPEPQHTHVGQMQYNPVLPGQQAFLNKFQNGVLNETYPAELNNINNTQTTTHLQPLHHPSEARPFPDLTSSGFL

Broadly, the AC50 is the concentration giving half of the maximal activity seen. With `O=CCCl`, the AC50 in experiment [1] was 68.5 µM (active); in [2], 84.7 µM (active); in experiment [3], 165 µM (active); in [8], 183 µM (active); in experiment [9] it was 38.4 µM (active); in [13] it was 26.6 µM (active). In addition, the values for the concentration at half-maximal activity (AC50) in experiment [15] and in experiment [17] were 25.5 µM (active) and 51.9 µM (active), respectively. For the same compound, the outcome in [4], in experiment [5], in [6], in experiment [7], in [10] and in experiment [11] was inactive. The outcome in experiment [12], in experiment [14] and in [16] was inactive.

`CCCCCCCCCCCCN(C)C`: the AC50 was 50.9 µM (active) in experiment [1]; 33.4 µM (active) in experiment [4]; 57.4 µM (active) in experiment [6]; 7.96 µM (active) in [8]; 58.7 µM (active) in [13]; 47.8 µM (active) in experiment [20]. Besides, the compound was called inactive in experiment [2], in experiment [3], in [5], in experiment [7], in [18] and in experiment [10]. The result in experiment [19], in [11], in [14], in experiment [15], in experiment [16] and in experiment [17] was inactive.

In the case of `O=[N+]([O-])c1ccc(Nc2ccccc2)cc1`, the call in [1], in experiment [2], in [3], in experiment [4], in [6] and in [7] was inactive. The result in experiment [8], in experiment [9], in [10], in experiment [19], in experiment [11] and in [12] was inactive. Moreover, the result in experiment [13], in experiment [14], in experiment [15] and in [20] was inactive. In addition, the figures for the AC50 in experiment [5] and in experiment [17] were 163 µM (active) and 130 µM (active), respectively.

Turning to `CCOP(=S)(OCC)O/N=C(\C#N)c1ccccc1`, the AC50 was 27.7 µM (active) in [1], 0.657 µM (active) in experiment [2], 42.3 µM (active) in [3] and 31.6 µM (active) in experiment [5]. Also, the compound was classed as inactive in [4], in experiment [6], in [7], in [8], in experiment [18] and in experiment [9]. Besides, the outcome in [12], in experiment [13], in experiment [14], in experiment [15], in experiment [20] and in experiment [16] was inactive. Moreover, in experiment [17], the call was inactive.
